Results from PubChem BioAssay (EPA / NIEHS).
Several values for one entry are separate records, joined by “and”; a condition that tells them apart may be missing. Identical values can stand only once. Results filed as inconclusive are left out. Activity calls are given as the source filed them. The calls were made as follows: active = hit-call score of the fitted dose curve at least 0.9, where 1 is the maximum; inconclusive = response in the unintended direction; inactive = score below 0.9.

Experiments:
[1] = molecular target: Estrogen receptor (Homo sapiens) (UniProt P03372); assay: NVS_NR_hER: NovaScreen (NVS) Nuclear Receptor Binding Assay for human Estrogen Receptor (ER) (AID 2283348)
Method in brief: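 Radiodetection of ligand displacement in a lysate-based, cell-free format using MCF7 extracts, read at 18 hours. Duplicate 25 uM primary testing, then concentration series for actives.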

[2] = molecular target: Estrogen receptor (Homo sapiens) (UniProt P03372); assay: OT_ER_ERaERa_1440: Odyssey Thera (OT) 24-hour HEK293T Protein-Complementation Assay for Estrogen Receptor-alpha/-alpha Homodimer (AID 2283349);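 also: hits raise fluorescence above DMSO for agonists and antagonists alike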
Method in brief: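 Stably transfected HEK293T; ERα LBD homodimer PCA. 24 h dosing, fluorescence intensity read, gain-of-signal vs DMSO.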

[3] = molecular target: Estrogen receptor (Homo sapiens) (UniProt P03372); assay: OT_ER_ERaERa_0480: Odyssey Thera (OT) 8-hour HEK293T Protein-Complementation Assay for Estrogen Receptor-alpha/-alpha Homodimer (AID 2283351);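 also: rise in fluorescence from reassembled reporter fragments on ERα LBD homodimer in nucleus or whole cell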
Method in brief: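 Read-out: fluorescence intensity rise relative to DMSO, nuclear for agonists, nuclear plus cytoplasmic for antagonists. Construct is the ERα LBD (aa 310-547) homodimer fragment-complementation pair, stably expressed in HEK293T; exposure 8 h.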

[4] = molecular target: Estrogen receptor beta (Homo sapiens) (UniProt Q92731); assay: OT_ER_ERbERb_0480: Odyssey Thera (OT) 8-hour HEK293T Protein-Complementation Assay for Estrogen Receptor-beta/-beta Homodimer (AID 2283357);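 also: active means signal gain over DMSO baseline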
Method in brief: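 Fluorescence gain from complemented reporter fragments on ER-beta LBD homodimer in HEK293T was quantified against DMSO controls after 8 h treatment, fixation in 4% formaldehyde and Draq5 staining.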

[5] = molecular target: bovine Estrogen Receptor (ER), ESR1 (gene 407238) (UniProt P49884); assay: NVS_NR_bER: NovaScreen (NVS) Nuclear Receptor Binding Assay for bovine Estrogen Receptor (ER) (AID 2283345);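 also: actives lower the bound radioligand count which means they displace the ER ligand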
Method in brief: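 Displacement of a radioligand from estrogen receptor in bovine uterine membrane preparations; scintillation signal taken at 18 hours, DMSO as baseline. Single-concentration duplicates (25 uM) preceded concentration-response follow-up of actives.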

[6] = molecular target: chimpanzee Androgen Receptor (AR), AR (gene 747460) (UniProt O97775); assay: NVS_NR_cAR: NovaScreen (NVS) Nuclear Receptor Binding Assay for chimpanzee Androgen Receptor (AR) (AID 2283346);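 also: radioligand displacement from AR measured by scintillation counting in a cell-free assay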
Method in brief: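 Cell-free radioligand displacement using receptor protein extracted from Sf9/Sf21 cells; bound radioligand measured by scintillation counting 72 hours after chemical dosing. Loss of signal versus DMSO baseline indicates binding; primary screen single-concentration in duplicate at 25 uM, actives followed in concentration series.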

[7] = molecular target: Estrogen receptor (Homo sapiens) + Estrogen receptor beta (Homo sapiens) (UniProt P03372+Q92731); assay: OT_ER_ERaERb_0480: Odyssey Thera (OT) 8-hour HEK293T Protein-Complementation Assay for Estrogen Receptor-alpha/-beta Heterodimer (AID 2283352)
Method in brief: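 Compound added to HEK293T cells carrying split-reporter-tagged ER-alpha and ER-beta LBDs, incubated 8 hours, then imaged by laser scanning cytometer. Signal rise in nucleus, or nucleus and cytoplasm, over vehicle was fitted in the positive direction.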

[8] = molecular target: Androgen Receptor/SRC-1 Co-activator, AR (gene 367) (UniProt P10275); assay: OT_AR_ARSRC1_0960: Odyssey Thera (OT) 16-hour HEK293T Protein-Complementation Assay for Androgen Receptor/SRC-1 Co-activator (AID 2283353);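 also: actives raise the signal above DMSO so potency reflects increased AR and SRC-1 complex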
Method in brief: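 Readout: 488 nm nuclear-to-cytoplasmic fluorescence ratio from imaging of at least 400 cells per image, 16 h post-dose. Reporter is Venus YFP complementation between AR and SRC-1 fusions, stably expressed in HEK293T; activity scored upward relative to DMSO.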

[9] = molecular target: Androgen Receptor/SRC-1 Co-activator, AR (gene 367) (UniProt P10275); assay: OT_AR_ARSRC1_0480: Odyssey Thera (OT) 8-hour HEK293T Protein-Complementation Assay for Androgen Receptor/SRC-1 Co-activator (AID 2283354);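 also: hits raise the complementation signal above DMSO so AC50 marks enhancers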
Method in brief: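 After 8 h dosing, stably expressing HEK293T cells with split-Venus AR/SRC-1 fusions were imaged (488, 635nm). The 488nm N/C ratio per image gave the endpoint, analysed in the positive direction against DMSO.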

[10] = molecular target: Bile acid receptor (Homo sapiens) (UniProt Q96RI1); assay: NVS_NR_hFXR_Antagonist: NovaScreen (NVS) Nuclear Receptor Binding Assay for human Farnesoid X Receptor Antagonism (FXR) (AID 2283350)
Method in brief: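 Antagonist-format time-resolved FRET binding assay with extracted human receptor protein, read 1 hour after compound addition. Compounds first screened at 25 uM in duplicate, then actives tested in concentration series, with loss of signal relative to DMSO.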

[11] = molecular target: rat Mineralocorticoid Receptor (MR), Nr3c2 (gene 25672) (UniProt P22199); assay: NVS_NR_rMR: NovaScreen (NVS) Nuclear Receptor Binding Assay for rat Mineralocorticoid Receptor (MR) (AID 2283355)
Method in brief: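 Single-concentration duplicate screen (25 uM) of radioligand binding in adrenalectomized rat brain supernatant; scintillation detection 24 h after dosing. Positive and negative controls ran on each plate, and confirmed actives went to concentration-response.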

Androgen Receptor/SRC-1 Co-activator, AR (gene 367), sequence (P10275 whole entry, looked up, the tested form may be a part): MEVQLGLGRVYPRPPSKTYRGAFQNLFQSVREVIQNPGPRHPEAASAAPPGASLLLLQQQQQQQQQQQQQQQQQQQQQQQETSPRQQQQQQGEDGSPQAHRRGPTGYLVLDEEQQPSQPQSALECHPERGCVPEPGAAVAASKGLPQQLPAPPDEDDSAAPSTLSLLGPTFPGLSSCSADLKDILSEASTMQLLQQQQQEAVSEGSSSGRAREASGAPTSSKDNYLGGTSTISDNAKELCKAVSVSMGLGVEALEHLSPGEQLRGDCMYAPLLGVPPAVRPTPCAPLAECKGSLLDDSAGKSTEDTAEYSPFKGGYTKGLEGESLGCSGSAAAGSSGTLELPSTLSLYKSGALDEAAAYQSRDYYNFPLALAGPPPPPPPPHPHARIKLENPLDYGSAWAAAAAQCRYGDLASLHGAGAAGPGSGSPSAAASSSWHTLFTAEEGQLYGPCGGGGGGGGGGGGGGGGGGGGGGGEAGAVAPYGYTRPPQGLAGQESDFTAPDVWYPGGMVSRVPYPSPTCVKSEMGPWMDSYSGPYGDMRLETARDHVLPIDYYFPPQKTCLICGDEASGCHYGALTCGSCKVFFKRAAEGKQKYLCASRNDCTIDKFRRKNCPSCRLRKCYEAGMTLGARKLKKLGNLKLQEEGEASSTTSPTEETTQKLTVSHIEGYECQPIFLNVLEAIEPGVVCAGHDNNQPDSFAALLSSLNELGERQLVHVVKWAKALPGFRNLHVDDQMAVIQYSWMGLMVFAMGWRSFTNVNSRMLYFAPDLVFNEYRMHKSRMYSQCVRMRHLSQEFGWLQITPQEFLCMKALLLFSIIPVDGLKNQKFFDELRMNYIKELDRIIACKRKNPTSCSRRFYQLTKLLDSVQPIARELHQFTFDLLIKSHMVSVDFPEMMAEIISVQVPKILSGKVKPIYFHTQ
Estrogen receptor beta (Homo sapiens), sequence (Q92731 whole entry, looked up, the tested form may be a part): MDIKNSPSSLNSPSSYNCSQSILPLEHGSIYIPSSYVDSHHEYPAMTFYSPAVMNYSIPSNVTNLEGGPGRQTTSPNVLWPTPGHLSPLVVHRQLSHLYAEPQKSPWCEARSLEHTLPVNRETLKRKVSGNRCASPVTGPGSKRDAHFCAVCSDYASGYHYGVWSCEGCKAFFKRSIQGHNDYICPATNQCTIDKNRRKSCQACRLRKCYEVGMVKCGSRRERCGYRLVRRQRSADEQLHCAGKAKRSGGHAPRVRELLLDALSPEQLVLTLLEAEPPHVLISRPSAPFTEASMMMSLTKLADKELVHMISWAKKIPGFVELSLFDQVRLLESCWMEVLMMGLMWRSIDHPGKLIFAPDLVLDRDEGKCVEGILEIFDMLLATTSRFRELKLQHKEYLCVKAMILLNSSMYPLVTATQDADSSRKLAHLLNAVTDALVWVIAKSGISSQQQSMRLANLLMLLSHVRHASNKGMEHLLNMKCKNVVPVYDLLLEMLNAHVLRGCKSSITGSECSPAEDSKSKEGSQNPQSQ
bovine Estrogen Receptor (ER), ESR1 (gene 407238), sequence (P49884 whole entry, looked up): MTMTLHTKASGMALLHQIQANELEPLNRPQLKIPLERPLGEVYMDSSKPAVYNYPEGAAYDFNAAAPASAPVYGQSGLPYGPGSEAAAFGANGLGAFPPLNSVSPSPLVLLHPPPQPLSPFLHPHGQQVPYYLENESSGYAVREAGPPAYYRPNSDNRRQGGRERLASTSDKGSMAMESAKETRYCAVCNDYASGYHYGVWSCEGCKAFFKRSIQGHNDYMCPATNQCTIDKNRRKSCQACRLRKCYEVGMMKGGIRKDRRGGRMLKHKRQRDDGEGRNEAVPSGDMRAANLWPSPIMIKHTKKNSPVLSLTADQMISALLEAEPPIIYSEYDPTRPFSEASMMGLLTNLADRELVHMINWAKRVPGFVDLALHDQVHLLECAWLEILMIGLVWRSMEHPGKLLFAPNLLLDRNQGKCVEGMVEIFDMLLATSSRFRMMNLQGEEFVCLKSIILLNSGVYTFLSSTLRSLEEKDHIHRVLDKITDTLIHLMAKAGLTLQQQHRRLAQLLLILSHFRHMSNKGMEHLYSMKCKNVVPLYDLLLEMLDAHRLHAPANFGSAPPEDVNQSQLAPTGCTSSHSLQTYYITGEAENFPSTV
Bile acid receptor (Homo sapiens), sequence (Q96RI1 whole entry, looked up): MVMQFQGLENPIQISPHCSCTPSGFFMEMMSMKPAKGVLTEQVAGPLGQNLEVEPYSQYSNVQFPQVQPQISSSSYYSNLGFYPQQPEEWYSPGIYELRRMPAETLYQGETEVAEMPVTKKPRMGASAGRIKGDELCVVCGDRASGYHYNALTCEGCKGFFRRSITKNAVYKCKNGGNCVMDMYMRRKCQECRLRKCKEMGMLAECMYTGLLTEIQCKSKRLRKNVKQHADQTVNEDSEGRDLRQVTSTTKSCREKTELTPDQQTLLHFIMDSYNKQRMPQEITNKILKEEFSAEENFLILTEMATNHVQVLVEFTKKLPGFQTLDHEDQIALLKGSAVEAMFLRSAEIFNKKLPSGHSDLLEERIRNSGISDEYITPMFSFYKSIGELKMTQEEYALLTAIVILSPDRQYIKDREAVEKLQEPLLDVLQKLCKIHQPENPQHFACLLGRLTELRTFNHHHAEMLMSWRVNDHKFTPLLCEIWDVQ
chimpanzee Androgen Receptor (AR), AR (gene 747460), sequence (O97775 whole entry, looked up): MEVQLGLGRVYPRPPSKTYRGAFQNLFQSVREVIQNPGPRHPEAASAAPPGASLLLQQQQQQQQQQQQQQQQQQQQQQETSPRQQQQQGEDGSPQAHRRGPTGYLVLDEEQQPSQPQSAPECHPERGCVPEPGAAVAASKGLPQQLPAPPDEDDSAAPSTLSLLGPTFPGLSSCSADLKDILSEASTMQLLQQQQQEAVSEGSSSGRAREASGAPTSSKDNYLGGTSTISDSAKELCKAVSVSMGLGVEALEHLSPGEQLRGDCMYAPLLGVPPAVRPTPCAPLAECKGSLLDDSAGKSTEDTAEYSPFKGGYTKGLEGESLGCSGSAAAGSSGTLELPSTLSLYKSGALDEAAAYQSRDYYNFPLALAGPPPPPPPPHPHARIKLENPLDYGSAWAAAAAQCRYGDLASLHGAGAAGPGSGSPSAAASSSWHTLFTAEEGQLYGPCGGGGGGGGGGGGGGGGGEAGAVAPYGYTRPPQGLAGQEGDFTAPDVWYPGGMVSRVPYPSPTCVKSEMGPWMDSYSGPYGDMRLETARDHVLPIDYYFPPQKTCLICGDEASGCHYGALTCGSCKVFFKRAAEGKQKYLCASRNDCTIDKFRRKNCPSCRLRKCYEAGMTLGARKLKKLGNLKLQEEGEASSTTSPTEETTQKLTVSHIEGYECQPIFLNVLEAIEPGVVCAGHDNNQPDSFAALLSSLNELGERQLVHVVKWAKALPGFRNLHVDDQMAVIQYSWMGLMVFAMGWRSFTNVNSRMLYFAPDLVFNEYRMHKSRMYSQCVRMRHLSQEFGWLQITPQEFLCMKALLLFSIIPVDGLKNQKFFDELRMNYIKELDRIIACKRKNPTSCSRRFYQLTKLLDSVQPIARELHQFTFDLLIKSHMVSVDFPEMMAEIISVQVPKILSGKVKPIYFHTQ
Estrogen receptor (Homo sapiens) + Estrogen receptor beta (Homo sapiens), sequence (P03372 whole entry, looked up): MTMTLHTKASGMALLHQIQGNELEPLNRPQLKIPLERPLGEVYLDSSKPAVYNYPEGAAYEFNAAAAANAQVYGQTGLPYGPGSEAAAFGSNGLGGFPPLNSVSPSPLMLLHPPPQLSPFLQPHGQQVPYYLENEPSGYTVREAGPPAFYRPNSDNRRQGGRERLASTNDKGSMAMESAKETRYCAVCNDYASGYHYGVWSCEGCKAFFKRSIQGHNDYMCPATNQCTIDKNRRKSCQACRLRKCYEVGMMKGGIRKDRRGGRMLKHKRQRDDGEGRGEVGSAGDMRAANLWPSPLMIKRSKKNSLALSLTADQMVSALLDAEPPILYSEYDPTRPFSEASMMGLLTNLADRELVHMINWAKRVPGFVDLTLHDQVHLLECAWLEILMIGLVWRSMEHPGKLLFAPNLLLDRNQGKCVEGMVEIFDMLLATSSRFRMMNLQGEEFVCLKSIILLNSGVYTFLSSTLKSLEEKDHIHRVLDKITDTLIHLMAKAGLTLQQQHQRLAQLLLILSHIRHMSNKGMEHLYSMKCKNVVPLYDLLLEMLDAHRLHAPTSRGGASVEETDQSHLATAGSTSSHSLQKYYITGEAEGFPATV
Estrogen receptor (Homo sapiens) + Estrogen receptor beta (Homo sapiens), sequence (Q92731 whole entry, looked up): as the sequence (Q92731 whole entry, looked up, the tested form may be a part) above
Estrogen receptor (Homo sapiens), sequence (P03372 whole entry, looked up, the tested form may be a part): as the sequence (P03372 whole entry, looked up) above

CC(C)(O)c1ccc(CNC(=O)c2cccnc2Oc2ccc3nonc3c2)cc1
outcome [1]: inactive
outcome [2]: inactive
outcome [3]: inactive
outcome [4]: inactive

c1ccc2ccccc2c1
outcome [1]: inactive
outcome [2]: inactive
outcome [3]: inactive

Cc1cc2c(cc1C(F)(F)F)N(C(=O)Nc1ccc(Oc3cccnc3C)nc1)CC2
outcome [5]: inactive
outcome [6]: inactive
outcome [2]: inactive
outcome [3]: inactive
outcome [4]: inactive

O=C=NCCCCCCN=C=O
outcome [2]: inactive
outcome [3]: inactive
outcome [7]: inactive

CCCOC(=O)c1cc(O)c(O)c(O)c1
outcome [5]: inactive
outcome [1]: inactive
outcome [2]: inactive
AC50 [3]: 50 µM (active)
AC50 [7]: 39.8 µM (active)
AC50 [4]: 25.4 µM (active)

CCCCCCCCCC(=O)O
outcome [8]: inactive
outcome [9]: inactive

O=C(Nc1ccc(Cl)cc1)Nc1ccc(Cl)c(Cl)c1
outcome [5]: inactive
outcome [1]: inactive
outcome [2]: inactive
outcome [10]: inactive
outcome [3]: inactive
outcome [7]: inactive
AC50 [8]: 4.86 µM (active)
outcome [9]: inactive
outcome [4]: inactive

CC1(C)NC(=O)N(c2ccc([N+](=O)[O-])c(C(F)(F)F)c2)C1=O
AC50 [6]: 1.06 µM (active) and 136 nM (active)
outcome [4]: inactive

O=CCCCC=O
outcome [5]: inactive
outcome [2]: inactive
outcome [3]: inactive
outcome [11]: inactive

CCCC(=O)OCCC(C)C
outcome [2]: inactive
outcome [3]: inactive
outcome [8]: inactive
outcome [9]: inactive

NC(=O)c1nc(-c2cccc(-c3cc(F)ccc3OCC(F)(F)C(F)(F)F)c2)n[nH]1
outcome [1]: inactive
outcome [2]: inactive
outcome [3]: inactive
AC50 [8]: 50 µM (active)
AC50 [9]: 50 µM (active)

CC[C@H](NC(=O)c1cc(F)ccc1NS(=O)(=O)c1cccc2cccnc12)c1ccccc1
outcome [5]: inactive
outcome [1]: inactive
outcome [2]: inactive
outcome [3]: inactive
outcome [7]: inactive
outcome [4]: inactive

O=c1ccc2ccccc2o1
outcome [2]: inactive
outcome [3]: inactive
outcome [7]: inactive
outcome [4]: inactive

O=C(O)Cn1c(=O)n(Cc2ccc(Br)cc2F)c(=O)c2ccc(Cl)cc21
outcome [2]: inactive
outcome [3]: inactive
outcome [7]: inactive
outcome [8]: inactive
outcome [4]: inactive

O=c1c(-c2ccc(O)cc2)coc2cc(O)cc(O)c12
outcome [6]: inactive
outcome [10]: inactive
outcome [8]: inactive
outcome [9]: inactive

Clc1ccccc1C(c1ccccc1)(c1ccccc1)n1ccnc1
outcome [5]: inactive
outcome [1]: inactive
outcome [2]: inactive
outcome [3]: inactive
outcome [4]: inactive

O=c1[nH]sc2ccccc12
outcome [2]: inactive
outcome [10]: inactive
outcome [3]: inactive
outcome [4]: inactive

CC[C@@H]1C[C@H](N(Cc2cc(C(F)(F)F)cc(C(F)(F)F)c2)C(C)=O)c2cc(C(F)(F)F)ccc2N1C(=O)OC(C)C
outcome [2]: inactive
outcome [4]: inactive

CCN(Cc1cccc(S(=O)(=O)O)c1)c1ccc(C(=C2C=CC(=[N+](CC)Cc3cccc(S(=O)(=O)O)c3)C=C2)c2ccccc2S(=O)(=O)[O-])cc1
AC50 [6]: 16.1 µM (active)
outcome [2]: inactive
outcome [10]: inactive
outcome [7]: inactive
outcome [4]: inactive

CO[C@H]1/C=C/O[C@@]2(C)Oc3c(C)c(O)c4c(O)c(c(/C=N/N5CCN(C)CC5)c(O)c4c3C2=O)NC(=O)/C(C)=C\C=C\[C@H](C)[C@H](O)[C@@H](C)[C@@H](O)[C@@H](C)[C@H](OC(C)=O)[C@@H]1C
outcome [4]: inactive

O=C1CCC(C2CCCCC2)CC1
outcome [6]: inactive
outcome [4]: inactive

CCCCCCCCCCCCO
outcome [2]: inactive
outcome [3]: inactive
outcome [7]: inactive
outcome [4]: inactive

Oc1ccc2ccccc2c1
outcome [8]: inactive
outcome [9]: inactive
AC50 [4]: 37.7 µM (active)

Cc1cn([C@H]2C[C@H](N=[N+]=[N-])[C@@H](CO)O2)c(=O)[nH]c1=O
outcome [2]: inactive
